Experimental data published in PubChem BioAssay (NCI).
This is part of a sample that, as a whole, favours compounds with a hit. Of some 83,000 tested, about 20% had one in any assay.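 Method: cells in 96-well plates; compound added at one concentration; 48 h incubation; percent growth measured; values under 10 scored active.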 Calls of active or inactive are those of the source.

System: HL-60(TB) leukemia
Experiment: NCI-60 one-dose screen, 48 h (100 = growth as untreated, 0 = no growth, -100 = all killed)
Conditions: 10 µM unless noted

SMILES	growth
Nc1cc(N)c2nc(NCCc3ccc(Cl)c(Cl)c3)cnc2c1	-74.3% (active)
Cc1nn(-c2ccc(-c3ccc(OC(F)(F)F)cc3)cc2)c2nc(-c3ccccc3)nc(N)c12	100% (inactive)
COc1cc(Cl)cc(-c2nn(-c3cccc(NC(=O)Nc4cc(C(F)(F)F)cc(C(F)(F)F)c4)c3)cc2-c2ccncc2)c1	-20.1% (active)
CCOC(=O)c1cc(C(=O)c2cc(OC)c(OC)c(OC)c2)n2ccc(-c3cc[n+](CC(=O)c4cc(OC)c(OC)c(OC)c4)cc3)cc12	32.9% (inactive)
COc1cc(C2=NN(C(C)=O)C(c3cccc(Nc4ccnc5cc(C(F)(F)F)ccc45)c3)C2)cc(OC)c1OC (stereo not given)	10.6% (inactive)
Cc1cc(N2CCOCC2)nc(NCc2cc(Nc3ccnc4cc(Cl)ccc34)ccc2F)n1	-54.2% (active)
O=C(CSc1nnc(Nc2ccccc2)s1)NCCc1ccc(F)cc1	110% (inactive)
C[C@]12CC[C@@H]3c4ccc(O)cc4CC[C@H]3[C@@H]1CC[C@@H]2NS(=O)(=O)c1cccc(Br)c1	35.2% (inactive)
N=C(N)c1ccc(-c2ccc(-c3ccc(Cl)cc3Cl)s2)cc1F	-49.7% (active)
COc1cc(/C=C/c2ccc3c(Br)cc(Br)c(O)c3n2)ccc1O	-47.3% (active)
O=C(CN1C(=O)/C(=C/c2ccco2)SC1=S)NCCc1c[nH]c2ccc(F)cc12	95.9% (inactive)
COc1ccc(C2CC(=O)Nc3c2c(C)nn3-c2nc3ccccc3[nH]2)cc1OC (stereo not given)	31.9% (inactive)
COc1ccc2c(c1)C(=O)/C(=C/c1cccnc1)CC2	99.5% (inactive)
CCOC(=O)c1cnc2c(C)cccc2c1Nc1ccc(C(C)=O)cc1	-43.5% (active)
CC1(C)NCCC[C@]2(C)[C@H]3CC=C4[C@@H]5C[C@](C)(COC(=O)c6ccccc6C(=O)O)CC[C@]5(C)CC[C@@]4(C)[C@]3(C)CC[C@@H]12	65.3% (inactive)
CN(C)c1ccc(/C=C\C2=[N+](C)c3ccccc3C2(C)C)cc1	22.9% (inactive)
CC12CCC3c4ccc(O)cc4CCC3C1CCC2=O (stereo not given)	79.4% (inactive)
Nc1nc(CSc2n[nH]c(N)n2)nc(Nc2ccccc2)n1	92.7% (inactive)

SMILES	growth
CC1=C(/C=C/C(C)=C/C=C/C(C)=C/C(=O)Nc2ccc(O)cc2)C(C)(C)CCC1	-32.3% (active)
CC1OC(OC2C(OC3CCC4(C)C(CCC5(C)C4CC=C4C6CC(C)(C)CCC6(CO)C(O)CC45C)C3(C)C)OC(C(=O)O)C(OC3OC(COC4OC(CO)C(O)C(O)C4O)C(O)C(O)C3O)C2O)C(O)C(O)C1O (stereo not given)	-73% (active)
O=C(Nc1cccc(Cn2c(=O)[nH]c3ccc(Oc4ncccn4)cc3c2=O)c1)c1cc(Cl)cc(Cl)c1	98.5% (inactive)
COc1ccc(/C=C2\COc3ccc(O)c(O)c3C2=O)c(OC)c1	-13.2% (active)
COc1ccc2c(c1)c(-c1nonc1-c1c[nH]c3ccc(Br)cc13)cn2C	53.2% (inactive)
CC[C@H](CC[C@@H](C)[C@H]1CC[C@H]2[C@@H]3/C(=C/c4cccnc4)C(=O)C4=CC(=O)CC[C@]4(C)[C@H]3CC[C@]12C)C(C)C	64.6% (inactive)
CCCCCCN1CCN(Cc2ccc(N(CC)CC)cc2)C(=O)C1=O	-19.1% (active)
CC(C)(C)OC(=O)NCc1cccc(N=C=S)c1	-24% (active)
Nc1cc(C(=O)O)[nH]c(=S)n1	123% (inactive)
CC(=O)C1=C(O)C=C2Oc3c(C(=O)/C=C/c4cc(Cl)cc(Cl)c4)c(O)c(C)c(O)c3[C@]2(C)C1=O	-34.8% (active)
Cc1ccc2c(c1)sc1nc(-c3c[nH]c4ccccc34)c(Nc3ccccc3)n12	97% (inactive)
Cc1cc2c(c(C)c1Cl)C(=O)/C(=C/c1ccc(O)c(O)c1)O2	108% (inactive)
c1ccc(CN2COc3c(ccc4c3OCN(Cc3ccccc3)C4)C2)cc1	-19% (active)
CCOC(=O)c1[nH]c(=O)c2c(C)nc(-c3ccccc3)cc2c1O	111% (inactive)
COc1ccc(/C=c2/c(=O)[nH]c3nc4sc(C)c(C)c4c(=O)n23)cc1	71.8% (inactive)
Cc1nc([P+](c2ccccc2)(c2ccccc2)c2ccccc2)c(N2CCCCC2)o1	-2.68% (active)
CN1CCN(Cc2ccc(NC(=O)c3cncc(C#Cc4cnc(N)c5cnccc45)c3)cc2C(F)(F)F)CC1	-25% (active)
